# PLK1 PBD inh – qHTS for Inhibitors of PLK1-PDB (polo-like kinase 1 - polo-box domain): Primary Screen. Serine/threonine-protein kinase PLK1 (Homo sapiens), P53350. Plk1 PBD binding of FITC phosphopeptide, fluorescence polarization. Potency, µM, inactives show max response, negative = inhibition, hits mostly inhibitors. 2.8% of 360,000 active; note: potency is the fitted concentration of half-maximal effect; series mostly up to about 57 µM; nearly all actives have a fitted effect of over 65% in size
# Target sequence (P53350 whole entry, looked up, the tested form may be a part): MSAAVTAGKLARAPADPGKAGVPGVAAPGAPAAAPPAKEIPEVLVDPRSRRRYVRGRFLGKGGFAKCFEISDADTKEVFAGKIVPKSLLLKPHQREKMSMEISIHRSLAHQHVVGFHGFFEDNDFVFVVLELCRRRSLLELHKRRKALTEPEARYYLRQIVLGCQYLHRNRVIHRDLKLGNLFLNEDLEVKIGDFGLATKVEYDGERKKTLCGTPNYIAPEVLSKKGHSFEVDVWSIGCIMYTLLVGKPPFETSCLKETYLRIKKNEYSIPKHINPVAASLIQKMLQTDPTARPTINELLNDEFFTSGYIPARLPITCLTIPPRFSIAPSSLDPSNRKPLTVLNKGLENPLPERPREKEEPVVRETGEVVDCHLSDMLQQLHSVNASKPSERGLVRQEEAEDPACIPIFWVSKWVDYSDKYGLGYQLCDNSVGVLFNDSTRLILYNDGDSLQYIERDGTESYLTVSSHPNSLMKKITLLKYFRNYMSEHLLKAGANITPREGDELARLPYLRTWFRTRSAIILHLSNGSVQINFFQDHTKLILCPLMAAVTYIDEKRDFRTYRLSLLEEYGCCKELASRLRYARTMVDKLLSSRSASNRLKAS
# USP2a inh – qHTS Assay for Inhibitors of Ubiquitin-specific Protease USP2a Using CHOP2 as the Reporter. Ubiquitin carboxyl-terminal hydrolase 2 (Homo sapiens), O75604. 0.01% of 330,000 active. USP2 core, Ub-CHOP2 coupled fluorogenic reporter, 485/531. AID 463254, 2010. Potency, µM (series often up to 38.3 µM), without a hit: at the highest dose activity change, negative = inhibition, most hits filed as inhibitors;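 note: potency is the fitted concentration of half-maximal effect; plate controls were DMSO wells for no effect and full inhibition by NEM control for full effect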
#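 Deubiquitinase activity read as fluorescence (485/531 nm) after Ub-CHOP2 cleavage activates the enterokinase reporter on its substrate; USP2 core 10nM, Ub-CHOP2 and substrate 25nM each, 30min compound preincubation then 60min RT; data normalized to NEM, curves fitted.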
# GALK inhibitor – qHTS Assay for Inhibitors of Human Galactokinase (GALK). P51570. Purified GALK, Kinase-Glo residual ATP luminescence. Potency, µM (highest dose often 57.5 µM), for inactives: at the top dose activity change, negative = inhibition, actives largely listed as inhibitors. 0.007% of 270,000 active; note: potency is the fitted concentration of half-maximal effect
#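 Human GALK (5 nM) with 35 uM ATP and 100 uM galactose in 20 mM HEPES pH 8.0, 5 mM MgCl2, 60 mM NaCl, 1 mM DTT, 0.01% BSA. After 1 h at room temperature, leftover ATP was read by Kinase-Glo Plus luminescence.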
# USP1-UAF1 inh – Inhibitors of USP1/UAF1: Primary Screen. AID 743255, 2014. recombinant USP1/UAF1, Ub-Rhodamine cleavage fluorescence. Ubiquitin carboxyl-terminal hydrolase 1 (Homo sapiens), O94782. 0.23% of 390,000 active. Potency, µM (titrated, usually from 57.1 µM), without a hit: top-dose activity change, negative = inhibition, hits mostly inhibitors; note: potency is the fitted concentration of half-maximal effect; nearly all actives have a fitted effect of over 60% in size
#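 USP1/UAF1 complex (1 nM) preincubated 15 min at room temperature with compound, then Ub-Rho substrate (150 nM final) added. Kinetic fluorescence at 480/540 nm over 6 reads at 60 s intervals; 50 mM HEPES pH 7.8, 0.5 mM EDTA, 0.1 mg/ml BSA, 1 mM TCEP, 0.01% Tween-20.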
# FBPA coupling cs – qHTS Assay for Inhibitors of Fructose-1,6-bisphosphate Aldolase from Giardia Lamblia: Coupling assay counterscreen; coupling enzyme system counterscreen, AmpLite Red fluorescence; activity change, negative = inhibition, % at 58.2 µM, hits read low; 0.67% of 290,000 active; in the data active = activity change below about -30%
#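 Activity here indicates interference with the coupling reaction, not aldolase inhibition. Compounds at 57.5 uM final met coupling enzymes for 10 min at RT; substrate and AmpLite Red detection followed, with a 525/598 nm fluorescence read after 20 min.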
# VDR inh – Inhibitors of the vitamin D receptor (VDR): qHTS | Vitamin D3 receptor (Homo sapiens), P11473 | VDR-SRC2-3 peptide fluorescence polarization, 2 h | Potency, µM, inactives show max response, negative = inhibition, hits mostly inhibitors | 0.93% of 400,000 active | AID 504847, 2011; note: potency is the fitted concentration of half-maximal effect
#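 Inhibition of the VDR/SRC2-3 peptide interaction is quantified by fluorescence polarization. Compounds (23 nl, pintool) incubate with the reagents for 2 hours at ambient room temperature.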
# * hit, by the source's call; ? = inconclusive; . = no result given. Sampled rows, rich in hits. Any-hit rate of the full collection: about 3.2%. Unless noted, calls come from the whole dose curve; as a rule, active = well fitted curve in the direction sought with a large enough effect; inconclusive = small, poorly fitted or top-dose-only effect, or another doubt; inactive = no such curve, though single readings can be large; an effect the other way counts as inactive or inconclusive. Unless noted, % is set by controls: 0 for no effect and ±100 for the full control effect.
SMILES,PLK1 PBD inh,USP2a inh,GALK inhibitor,USP1-UAF1 inh,FBPA coupling cs,VDR inh
CCCOc1ccc(C(=O)CCN2CCN(C(=O)OCC)CC2)cc1,15µM*,3%,0%,-17%,-1,45µM*
CN(C)C(=O)C#Cc1ccccc1,-1%,3%,4%,1%,0,9%
COc1ccc(NC(=O)C2(C)Cc3c(-c4ccc(NC(C)=O)cc4)ccnc3O2)cc1 (centres undefined),3%,.,.,.,.,.
CC(=O)[C@H]1[C@@H]2C(=O)N(c3cccc(Cl)c3)C(=O)[C@@H]2[C@H]2c3ccccc3C=CN21,?,2%,-1%,10µM*,-36*,7%
CN(C(=S)NC(=O)C12CC3CC(CC(C3)C1)C2)c1ccc(O)cc1,34µM*,5%,.,-25%,.,?
CC(C)(C)c1cc(/C=C(\C#N)C(N)=S)cc(C(C)(C)C)c1O,.,.,.,.,.,35µM*
O=C(O)COc1ccccc1C1C2C(=O)N(c3ccc(F)cc3)C(=O)C2ON1c1ccccc1 (centres undefined),27µM*,2%,1%,-17%,3,2%
Clc1ccc(CN2CCN(c3ccccc3)CC2)cn1,-7%,3%,-1%,-3%,2,-15%
Cc1ccc(-n2c(=O)[nH]c3sc4c(c3c2=O)CCCC4)cc1,.,.,.,?,.,-17%
Cc1cc(Br)cn2c(Cc3ccsc3)c(-c3ccco3)nc12,24µM*,.,.,.,.,.
COc1ccc(CNCCc2ccc([N+](=O)[O-])cc2)c(OC)c1OC,-7%,5%,2%,5%,0,11%
COc1ccc2c3c(ccc2c1)C(=O)/C(=C/O)CC3,4.2µM*,.,.,-25%,.,-29%
COc1cccc(-n2nnnc2S(C)(=O)=O)c1,7.5µM*,-1%,1%,-10%,5,45µM*
CCCCCC(=O)N(O)C1CC(=O)N(c2ccccc2)C1=O (centres undefined),?,2%,3%,-10%,6,20µM*
O=C(OCC(=O)N1CCCc2ccccc21)c1ccc(Br)o1,-6%,0%,2%,5%,2,5%
O=C(CN1CCCCC1)Nc1ccc(NC(=O)c2ccc(Cl)cc2)cc1Cl,-10%,2%,-3%,-7%,0,8%
CCn1c(N)c(C(=O)N2CCOCC2)sc1=S,15µM*,-1%,0%,-3%,-1,-12%
O=C(Nc1ccc(Cl)cc1)Nc1ccc(N2CCOCC2)cc1,-7%,2%,0%,-12%,0,-9%
COc1ccc(CCNC(=O)c2c(O)nc3cc(C)ccn3c2=O)cc1OC,.,.,.,-2%,.,1%
CCCCC/C=C\C/C=C\C/C=C\C/C=C\CCCC(=O)C(F)(F)F,.,.,.,.,-10,28µM*
CCOc1ccc(-c2n[nH]c(C)c2-c2ccccc2OC)c(O)c1,7%,2%,-1%,-7%,-12,-2%
NC(=S)NNC(=O)[C@@H]1CCCC[C@@H]1C(=O)O,21µM*,2%,.,-6%,4,-16%
O=C(CSc1nncc2ccccc12)Nc1ccccc1,-8%,-4%,-2%,-5%,1,1%
